Outcome data for 40 molecules are collected here from PubChem BioAssay (NCATS).

Results filed as inconclusive are left out. Activity calls are given as the source filed them. Calls come from the whole dose curve; as a rule, active = well fitted inhibition curve with a large enough effect; inconclusive = small, poorly fitted or top-dose-only effect; inactive = flat fitted curve, though single readings scatter.

This assay deals with NIH3T3. Description: qHTS assay to identify novel small-molecules to repurpose for Merkel cell carcinoma treatment (AID 1296009). Note: nearly all actives have a fitted effect of over 60% in size. Conditions: MCC and control cell lines, CellTiter-Glo viability, 72 h; at 44.8 µM (top of the series) unless noted. The text has this: MCC is a rare and aggressive neuroendocrine skin cancer with limited treatment options. Approximately 80% of MCCs have the Merkel cell polyomavirus (MCPyV) DNA integrated into the host genome (virus-positive: VP-MCC) and viral oncogenes drive oncogenesis. The remaining MCCs are virus-negative (VN-MCC) and are caused by UV mutagenesis. To identify novel treatments for VP-MCC and/or VN-MCC we screened three VP-MCC cell lines (WAGA, MKL-1, MKL-2), three VN-MCC cell lines (MCC-13, MCC-26, UISO), and four immortalized, non-transformed control cell lines (HaCaT, HEK293T, CRL7250, NIH-3T3) against ~2,400 compounds in the NCGC Pharmaceutical Collection (NPC) and ~1,900 compounds in the Mechanism Interrogation PlatE (MiPE). Using cell viability as a readout (CellTiter-Glo assay) we found both overlapping and distinct drugs that can be repurposed for the treatment of VP-MCC and VN-MCC.
A high-throughput screen was conducted in 1536-well white flat bottom plates (Corning) on a Kalypsys robotic system. Cell lines WAGA, MKL-1, MKL-2, MCC-13, MCC-26, UISO, HaCaT, HEK293T, CRL7250, and NIH-3T3 were screened against 2 small molecule annotated drug libraries NPC and MIPE in dose response (8 and 11 pt. respectively) measuring cell viability after 72 hours of incubation. […] A 1,536 pintool (Kalypsys) was used to transfer 23 nL of compound in DMSO to the 1,536-well assay plates. After 72 hr incubation at 37 degree celsius, 2.5 uL of CellTiter-Glo (Promega) was dispensed into each well using a BiorapTR. Plates were incubated at room temperature for 10 min, transferred to a ViewLux (PerkinElmer) and the luminescence was recorded using an exposure time of 2 seconds. Relative luminescence units (RLUs) were normalized to in-plate controls (no cells as a positive (cytotoxicity) control, DMSO as negative control) and the normalized data was processed using NCATS in-house software.
In general terms: Quantitative high-throughput screening tests each substance at several concentrations.
Take `C[C@@]1(C(=O)O)CC[C@]2(C)CC[C@]3(C)C4=CC(=O)c5cc(O)c(O)cc5[C@]4(C)CC[C@@]3(C)[C@@H]2C1`: the outcome is “inactive [at 17.4 µM]”. In the case of `COC1C(O)C(C)OC(OC2C(CO)O[C@@H](O[C@@H]3CC4CCC5C(CC[C@]6(C)[C@@H](C7=CC(=O)OC7)CC[C@]56O)[C@@]4(C)[C@H](O)C3)C(O)C2O)C1O` (stereo not given in full), the outcome is “inactive [at 17.4 µM]”. Take `CC12CCC3C(CCC4(O)CC(O)CCC34C=O)C1(O)CCC2C1=CC(=O)OC1` (stereo not given): the result was inactive. In the case of `CC1=C2C(=O)C3[C@@H](CC=C4C[C@@H](O)CC[C@@]43C)[C@@H]2CC[C@]12O[C@@H]1C[C@H](C)CN[C@H]1[C@H]2C` (stereo not given in full) it was “inactive [at 17.4 µM]”; in that of `Clc1ccc(OCC2=NCCN2)cc1Cl`, “inactive”; in that of `CC1=C2C[C@H]3[C@@H](CC=C4C[C@@H](O)CC[C@@]43C)[C@@H]2CC[C@]12O[C@@H]1C[C@H](C)CN[C@H]1[C@H]2C`, “inactive”. In the case of `CN1[C@@H]2CC[C@H]1CC(OC(=O)C1C=Nc3ccccc31)C2` (stereo not given in full) it was “inactive”; in that of `O=C(N1CCOCC1)N1CCN(c2ccc(Cl)cc2)CC1`, “inactive”; in that of `CN1CCC[C@@H]1Cc1c[nH]c2ccc(Nc3ncccc3[N+](=O)[O-])cc12`, “inactive”.

`COC1CC(O[C@H]2CC[C@]3(C=O)C4CC[C@]5(C)[C@@H](C6=CC(=O)OC6)CC[C@]5(O)[C@@H]4CC[C@]3(O)C2)OC(C)C1O[C@@H]1O[C@H](CO)[C@@H](O)[C@H](O)[C@H]1O` (stereo not given in full): the outcome was “inactive [at 17.4 µM]”. In the case of `CCC(C)(OC(C)=O)C(=O)O[C@H]1[C@H](OC(C)=O)C[C@@H]2[C@@](C)([C@@H]3C[C@H]4C=CO[C@H]4O3)[C@H](C)C[C@H](OC(C)=O)[C@@]2(COC(C)=O)[C@@]12CO2` (stereo not given in full) it was “inactive [at 17.4 µM]”; in that of `Cc1cn(C[C@H](N)C(=O)O)c(=O)n(Cc2cc(-c3ccccc3)sc2C(=O)O)c1=O`, “inactive”; in that of `CC(=O)OC12C(O)C(C)C3(O)C4C=C(C)C(=O)C4CC(CO)=CC3C1C2(C)C` (stereo not given), “inactive [at 17.4 µM]”.

For the molecule `C[C@@H]1C(=O)O[C@H]2[C@H](O)[C@@]34[C@@H]5OC(=O)[C@@]3(O[C@@H]3OC(=O)[C@@H](O)[C@@]34[C@H](C(C)(C)C)[C@H]5O)[C@@]12O`, the outcome was “inactive [at 17.4 µM]”.

In the case of `CO[C@@H]1[C@H](O)[C@@H](O[C@@H]2C[C@H]3CC[C@@H]4C(CC[C@]5(C)[C@@H](C6=CC(=O)OC6)CC[C@]45O)[C@@]3(C)[C@H](O)C2)O[C@H](C)[C@@H]1O[C@@H]1O[C@H](CO)[C@@H](O)[C@H](O)[C@H]1O` (stereo not given in full), the outcome was “inactive [at 17.4 µM]”.

For the molecule `Cc1cccc(NC(=O)N[C@@H]2N=C(c3ccccc3)c3ccccc3N(C)C2=O)c1`, the outcome was inactive. For the molecule `Oc1ccc2c3c1O[C@H]1[C@H](N(CCCl)CCCl)CC[C@@]4(O)[C@@H](C2)N(CC2CC2)CC[C@]314`, the outcome is “inactive [at 9.27 µM]”.

Take `C[C@H]1O[C@@H](O[C@H]2C[C@@H](O)[C@]3(CO)C4C(CC[C@]3(O)C2)[C@@]2(O)CC[C@H](C3=CC(=O)OC3)[C@@]2(C)C[C@H]4O)[C@@H](O)[C@@H](O)[C@H]1O` (stereo not given in full): the outcome is “inactive [at 17.4 µM]”.

As to `CC(C)C1(OO)C=C2C(=O)CC3C(C)(C(=O)O)CCCC3(C)C2CC1` (stereo not given), the molecule was classed as inactive. Next, `N#C[C@@H](O[C@@H]1O[C@H](CO[C@@H]2O[C@H](CO)[C@@H](O)[C@H](O)[C@H]2O)[C@@H](O)[C@H](O)[C@H]1O)c1ccccc1`: “inactive [at 17.4 µM]”; `C1=C2CCCN[C@H]2[C@@H]2C[C@H]1[C@H]1CCCCN1C2`: “inactive”; `N#CC(OC1OC(COC2OC(CO)C(O)C(O)C2O)C(O)C(O)C1O)c1ccccc1` (stereo not given): “inactive [at 17.4 µM]”. For the molecule `CN(C)CCc1c[nH]c2ccc(CN3CCN(C)S3(=O)=O)cc12`, the result was inactive. In the case of `COc1cc(C(=O)O[C@H]2[C@@H]3C=CO[C@@H](O[C@@H]4O[C@H](CO)[C@@H](O)[C@H](O)[C@H]4O)[C@@H]3[C@@]3(CO)O[C@@H]23)ccc1O` it was “inactive [at 17.4 µM]”. In the case of `CC(=O)OC1CC(O)C(C)(C)C2CC(OC(C)=O)C3(C)C(CCC4(C)C(c5ccoc5)C(=O)C5OC543)C12C` (stereo not given) it was “inactive [at 17.4 µM]”; in that of `COC(=O)N1CCN(C(=O)Cc2ccc(Cl)c(Cl)c2)[C@@H](CN2CCCC2)C1`, “inactive”. In the case of `CC1=CC2/C=C(\C)CCC(O)C3OC(C)(C)OC3CC(=O)OC23C(=O)NC(CC(C)C)C3C1C` (stereo not given) it was “inactive [at 17.4 µM]”; in that of `C[C@]12CC[C@@H](O)C[C@H]1CC[C@@H]1[C@@H]2CC[C@]2(C)C(=O)CC[C@@H]12`, “inactive”. As for `COc1cc(C)[nH]c(=O)c1CNC(=O)c1c(C)n([C@H](C)C2CCOCC2)c2ccccc12`, the outcome was inactive.

On to `CCN1CC2(COC)C3[C@@H](OC)C4C1C3(C1C[C@]3(O)[C@H](OC(=O)c5ccccc5)C1[C@]4(OC(C)=O)[C@@H](O)[C@@H]3OC)[C@H](OC)C[C@H]2O` (stereo not given in full), for which the molecule was classed as inactive.

Turning to `C=CC(C)(C)c1[nH]c2cccc3c2c1C[C@@H]1[C@@H]3[C@@H](OC(C)=O)[C@H](C)CN1C`, the call was inactive. In the case of `CO[C@H]1[C@H](O)[C@H](O[C@H]2CC[C@]3(C)C4CC[C@]5(C)[C@H](C6=CC(=O)OC6)CC[C@]5(O)C4CC[C@@H]3C2)O[C@@H](C)[C@@H]1O` (stereo not given in full) it was “inactive [at 17.4 µM]”; in that of `COC1CC(OC2CCC3(C=O)C(CCC4C3CCC3(C)C(C5=CC(=O)OC5)CCC43O)C2)OC(C)C1OC1OC(CO)C(O)C(O)C1O` (stereo not given), “inactive [at 17.4 µM]”; in that of `CCC(C)(C#N)O[C@@H]1O[C@H](CO)[C@@H](O)[C@H](O)[C@H]1O` (stereo not given in full), “inactive”. With `C[C@@](O)(COc1ccc(C#N)cc1)C(=O)Nc1ccc(C#N)c(C(F)(F)F)c1`, the molecule was called inactive.

For `CCCN1CCO[C@H]2c3cc(O)ccc3OC[C@@H]21`, the molecule was called inactive. Next, `CC(N)Cc1c[nH]c2ccccc12` (stereo not given): “inactive”; `Clc1ccc(N2C[C@H]3CC[C@@H](C2)N3)nn1`: “inactive”.

`Cc1c(Cl)cccc1S(=O)(=O)Nc1nc(CC(=O)N2CCN(C)CC2)cs1`: the call was inactive. In the case of `CCc1[nH]c2ccc(OC)cc2c1CCN(C)C` it was “inactive”.
